Data reported in PubChem BioAssay (NCATS).
Records with an inconclusive call do not appear. The source made the active and inactive calls. The call rests on the fitted dose curve; in most records, active means well fitted inhibition curve with a large enough effect; inconclusive means small, poorly fitted or top-dose-only effect; inactive means no such curve, though single readings can be large or run the other way.

assay: qHTS for Inhibitors of the Aldehyde Dehydrogenase Family (ALDH1A2, ALDH1A3, ALDH2, ALDH3A1) (AID 2061307); settings: ALDH inhibition qHTS; series mostly up to 50.3 µM; further: nearly all actives have a fitted effect of over 50% in size; on Potency: test system not described further here
Potency means the concentration at half of the fitted maximal effect.

Potency, active:
CCN1C(=O)c2ccccc2S(=O)c2ccc(C(=O)NCc3cccc(-c4ccccc4)c3)cc21 (configuration not stated) 22.5 µM
Cc1cc(Br)c2c(c1)/C(=C\C(=O)c1cccs1)C(=O)N2 2.52 µM
N#Cc1ccc(NC(=O)Cc2csc3nc(-c4ccccc4)cn23)cc1 18.2 µM
O=C(N/N=C/c1ccc(Br)o1)c1cccc(F)c1 6.31 µM
O=C(c1ccc(Cl)cc1)c1no[n+]([O-])c1C(=O)c1ccc(Cl)cc1 7.98 µM
O=C(Nc1ccc(-c2nnc3n2CCCC3)cc1)Nc1ccccc1Br 8.91 µM

Potency, inactive:
O=C(Nc1ncc(Cc2ccccc2F)s1)c1ccn(-c2ccccc2)n1
CCc1cccc(C)c1Nc1c(-c2ccc(N(C)C)cc2)nc2ncccn12
N#Cc1cccc(NC(=O)c2cc3c(s2)-c2ccc(Cl)cc2SC3)c1
COc1cc(NC(=S)N=Nc2c(O)[nH]c3ccccc23)cc(OC)c1OC
CC(=O)Nc1cccc(C(=O)Nc2nc(-c3ccc4c(c3)CCC(=O)N4)cs2)c1
CC(=O)c1c(C)[nH]c2ccc(O)cc12
COc1ccc(OC)c(NC(=O)c2cc(C3CC3)nc3c2c(C)nn3-c2ccc(C)cc2)c1
O=C(c1cc(-c2ccccc2Cl)nc2ccccc12)N1CCN(c2ccccc2O)CC1
OC[C@H]1O[C@@H](OCc2ccccc2)[C@H](O)[C@@H](O)[C@H]1O
COc1ccc2c(c1)C(C)(CCN(C)C)C(=O)N2C (configuration not stated)
O=C(O)c1csc(-n2[nH]c(-c3cc(F)ccc3F)cc2=O)n1
